Drawing on PubChem BioAssay AID618 (Sanford-Burnham Center for Chemical Genomics, 2007), this text covers outcome for 116 molecules.

Hit rate of the full screen: of about 87,000 compounds, about 540 (0.62%) were called active. How the calls were made is not given here. The list comes from a sample in which actives are over-represented; it also holds similar structures and randomly drawn compounds. Measured potencies and affinities stand elsewhere.

This assay is described as follows: MT1-MMP gene expression reporter suppression – cell-based, luciferase reporter, luminescence (AID 618).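 Further: actives suppress MT1-MMP promoter-driven transcription so potencies describe inhibitors.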 To be noted: MT1-MMP promoter luciferase reporter cells. In general terms: Reporter assays use an easily measured gene product as a stand-in for the process of interest.
On to `O=C(Nc1ccc(N2CCCCC2)c(C(=O)O)c1)c1ccco1`, for which the molecule was classed as inactive.
The result for `O=C1c2ccccc2-c2nccnc21` reads “inactive”; that for `O=C1CN(C(=O)c2ccccc2)c2ccccc2N1`, “inactive”.
With `COc1ccc(OC)c(S(=O)(=O)n2nc(-c3ccccc3)cc2N)c1`, the molecule was called inactive.
The result for `FC(F)C(F)(F)C(F)(F)C(F)(F)c1cc(-c2ccccc2)n[nH]1` reads “inactive”; that for `COc1ccccc1NC(=O)CSc1nnc(-c2ccccc2)o1`, “inactive”; that for `NS(=O)(=O)c1ccc(CNC(=O)C2CCCCC2)cc1`, “inactive”.
`CC1(C)N(OCc2ccccc2)C(=O)C(=O)N(OCc2ccccc2)C1(C)C`: the molecule was called inactive.
As to `OCCN1CCN(CCCN2c3ccccc3Sc3ccc(Cl)cc32)CC1`, the molecule was classed as inactive.
The result for `CN1CCc2c(sc3c2c(=O)n(-c2ccccc2)c2nnc(SCc4ccc(Cl)cc4)n32)C1` reads “inactive”; that for `CC(=O)c1ccc(Oc2cc(C)nc(NCc3ccccc3)n2)cc1`, “inactive”.
In the case of `CC1=CC(C)(C)N2C(=O)C3(C(C#N)=C(N)Oc4cc(O)ccc43)c3c(C)c(C)cc1c32` (stereo unspecified) it was “inactive”; in that of `CCCC1=Nc2cc(C(=O)NCCCOCC)ccc2Sc2ccccc21`, “active”; in that of `C/C=C/COC(=O)c1[nH]c2c(c1C)C(=O)CC(c1ccc(N(C)C)cc1)C2` (stereo unspecified), “inactive”.
In the case of `Cc1ccc(C2C(C#N)=C(N)Oc3n[nH]c(C)c32)cc1` (stereo unspecified), the molecule was called inactive.
In the case of `CCOc1ccccc1C1CC(=O)Nc2cc3c(cc21)OCCO3` (stereo unspecified) it was “inactive”.
The result for `CCc1ccc(OCc2ccc(C(=O)NCc3ccccn3)o2)cc1` reads “inactive”; that for `Cc1cc(C)n(-c2ccc3cccc(NS(C)(=O)=O)c3n2)n1`, “inactive”.
In the case of `CCOC(=O)Cc1csc(NC(=O)c2cc3c(s2)CCCC3)n1` it was “inactive”.
With `COCCOC(=O)c1[nH]c2c(c1C)C(=O)CC(c1ccc(N(C)C)cc1)C2` (stereo unspecified), the molecule was called inactive.
The result for `COc1ccc(OC)c(C2c3c(oc4ccccc4c3=O)C(=O)N2CCCN(C)C)c1` (stereo unspecified) reads “inactive”; that for `COc1ccc(OC)c(CNn2c(-c3cccc(C)c3)nc3ccccc3c2=O)c1`, “inactive”.
In the case of `O=C(Nc1ccc(NC(=O)C2CCCCC2)nc1)c1ccco1` it was “inactive”.
In the case of `CCOC(=O)C1CCN(Cc2ccccc2C)CC1` it was “inactive”; in that of `c1ccc(-c2nc(-c3ccncc3)no2)cc1`, “inactive”.
As to `CCCCCn1c(=O)[nH]c2cc(C(=O)N3CCN(CC)CC3)ccc2c1=O`, the result was inactive.
In the case of `CC1(C)CC(=O)c2cc(C(=O)NC3CCSC3=O)c(=O)n(-c3ccccc3)c2C1` (stereo unspecified) it was “inactive”; in that of `O=C(O)CNS(=O)(=O)c1cc(Cl)c(Cl)cc1Cl`, “inactive”.
The result for `Cc1ccc(S(=O)(=O)N2C(=S)SCC2(C)C)cc1` reads “inactive”.
In the case of `CCCc1cc2c(n1CCc1ccc(Cl)cc1)C(C)C1CN(C(=O)c3ccccc3)C(C)(C(=O)OC)C21` (stereo unspecified) it was “inactive”.
Turning to `Clc1cc(Cl)c(OCc2nc(-c3ccccn3)no2)cc1Cl`, the outcome was inactive.
The result for `CC(C)C(NS(=O)(=O)c1ccc(Br)s1)C(=O)O` (stereo unspecified) reads “inactive”.
In the case of `CCOC(=O)c1c(NC(=O)Cc2cccs2)sc2c1CCCC2`, the outcome was inactive.
The result for `COC(=O)c1[nH]c2cc(C)ccc2c1NC(=O)CN1CCCc2ccccc21` reads “inactive”.
Turning to `c1ccc2sc(N3CCOCC3)nc2c1`, the molecule was called inactive.
The result for `CCCCNc1ncnc2c1cnn2-c1ccccc1` reads “inactive”; that for `Cc1cccc(-c2c3c(=O)n(C)c(=O)n(C)c3c3c(C)cc(C)nn23)c1`, “inactive”; that for `CCc1ccc2oc(-c3cc(N=Cc4cccc(OC)c4O)ccc3O)nc2c1`, “active”.
The result for `Cc1ccc(C(=O)c2c(C)oc3c2C(=O)C(=O)c2ccccc2-3)cc1` reads “inactive”; that for `O=C(Nc1ccc(N2CCN(C(=O)c3ccco3)CC2)cc1)c1cccc(F)c1`, “inactive”.
In the case of `Cc1onc(-c2ccccc2Cl)c1-c1nc(-c2ccccn2)no1` it was “inactive”; in that of `CC(C)CN1C(=O)c2ccc(NC(=O)c3cccs3)cc2C1=O`, “inactive”; in that of `CCc1ccc(OCCNC(=O)c2ccc(S(=O)(=O)N(C)C)cc2)cc1`, “inactive”.
Turning to `OC(CN1C2=NCCN2c2ccccc21)c1ccc(Br)cc1` (stereo unspecified), the molecule was called inactive.
The result for `CCCn1c(-c2ccc(OC)cc2)nc2c(=O)n(C)c(=O)[nH]c21` reads “inactive”; that for `Cc1cccnc1NC(=O)C1CCN(S(=O)(=O)c2cccs2)CC1`, “inactive”.
On to `CCCNC(=O)c1ccc(-c2nc3ccccc3s2)s1`, for which the result was inactive.
In the case of `O=C(CSc1ccccc1)Nc1ccncc1` it was “inactive”; in that of `O=C1c2ccccc2NC(c2ccc(Cl)cc2Cl)N1Cc1ccccc1` (stereo unspecified), “inactive”.
In the case of `COc1cc(C(N)=O)ccc1OCc1ccccc1` it was “inactive”.
The result for `COc1ccc(-c2nc(-c3ccc(Br)cc3)no2)c(OC)c1` reads “inactive”; that for `Cc1ccc2nc(-c3cccc(-c4nc5ccc(C)cc5o4)n3)oc2c1`, “inactive”; that for `CN(C)c1ccc2c(c1)OC(N)=C(C#N)C2c1cccc(F)c1` (stereo unspecified), “active”.
As to `Cc1cccc(CS(=O)(=O)Cc2ccc(C(=O)O)o2)c1`, the molecule was classed as inactive.
With `O=C1/C(=C/c2ccccc2)CCCc2ccccc21`, the call was inactive.
The result for `Oc1ccc(Nc2nc(-c3ccc(O)cc3)cs2)cc1` reads “inactive”; that for `CC1(C)CC(=O)N(c2ccccc2)C1(C)O` (stereo unspecified), “inactive”.
Take `Cc1cc(NC(=O)CCCC(=O)Nc2ccc(F)cc2)no1`: the result was inactive.
In the case of `c1coc(CN2CN=C(Nc3nc4ccccc4s3)NC2)c1`, the molecule was classed as inactive.
In the case of `CCCc1nc(SCc2ccccn2)c2c(=O)n(C)c(=O)n(C)c2n1` it was “inactive”; in that of `CCOC(=O)c1cnc(-c2cccc(OC)c2)[nH]c1=O`, “inactive”; in that of `CC(C)OCCCNc1ncnc2c1cnn2-c1ccccc1`, “active”.
For `Cc1ccc2nc(-c3ccccn3)oc2c1`, the molecule was called inactive.
`O=C(NCC1CCCCC1)C1CCN(C(=O)NC2CCCCC2)CC1`: the molecule was classed as inactive.
In the case of `CCc1ccc(NC(=O)c2noc3c2CCCCC3)cc1` it was “inactive”; in that of `COc1ccc(S(=O)(=O)N2CCN(c3ncnc4c(-c5ccccc5)nsc34)CC2)cc1`, “inactive”; in that of `COc1cc(/C=N/O)ccc1OCc1ccc(C(=O)O)cc1`, “active”.
The result for `O=C(c1ccc2snnc2c1)N1CCOCC1` reads “inactive”; that for `CCN(CC)CCCNC(=O)c1cc(-c2ccc(Cl)cc2)on1`, “inactive”.
Take `CCn1c(=O)n(CC(=O)NC2CCCC(C)C2C)c(=O)c2ccccc21` (stereo unspecified): the molecule was classed as inactive.
Consider `CSc1cc(-c2ccccc2)n(Cc2c(Cl)cccc2Cl)c(=O)c1C#N`, for which the call was active.
`Cc1cccc2cc3c(N)c(C(=O)N4CCOCC4)sc3nc12`: the molecule was classed as inactive.
Regarding `COc1cccc2cc(C(C)=O)c(=O)oc12`, the molecule was called inactive.
Regarding `O=C(Nc1ccc2c(c1)OCO2)c1cncc(Br)c1`, the call was inactive.
`N=c1n(CCN2CCOCC2)c2ccccc2n1Cc1ccccc1Br`: the molecule was classed as inactive.
In the case of `Cc1c(NC(=O)c2ccccc2)c(=O)n(-c2ccccc2)n1C` it was “inactive”; in that of `O=C(c1cc(-c2cccs2)nc2ccccc12)N1CCN(S(=O)(=O)c2cccc(F)c2)CC1`, “inactive”; in that of `CCCN=Cc1c(CCC)[nH]n(-c2nc3ccccc3s2)c1=O`, “inactive”.
As to `C=CCc1cccc(/C=N/n2c(C)nnc2C)c1O`, the outcome was inactive.
In the case of `COc1ccc(Cn2nnnc2C(c2ccc(N(C)C)cc2)N2CCC(C)CC2)cc1` (stereo unspecified) it was “inactive”.
The result for `Cc1ccc(C)c(OCCCC(=O)O)c1` reads “inactive”.
In the case of `COc1cccc(-c2nc(-c3ccccn3)no2)c1OC` it was “inactive”.
As to `CCN=c1scc(C)n1/N=C/c1ccsc1`, the call was inactive.
`Cc1nnc(SCCn2c(N3CCN(C)CC3)nc3c2c(=O)[nH]c(=O)n3C)s1`: the molecule was called inactive.
Turning to `NS(=O)(=O)c1ccc(Nc2nc(-c3ccc4ccccc4c3)cs2)cc1`, the molecule was called inactive.
As to `Cc1ncc(S(=O)(=O)c2ccc(Cl)cc2)c(-c2ccccc2)n1`, the outcome was inactive.
On to `COc1cc(C(=O)N2CCN(c3cccc(C)c3C)CC2)cc(OC)c1OC`, for which the outcome was active.
The result for `Cc1ccccc1C(=O)N1CCC(C(=O)Nc2ccc3c(c2)OCCO3)CC1` reads “inactive”; that for `COc1ccc(OC)c(S(=O)(=O)NC2CCCCC2)c1`, “inactive”.
The result for `COc1ccc(C2C(=O)c3ccccc3C2=O)c(OC)c1` reads “inactive”.
The result for `Cc1cc(C)n(-c2ccc(C(=O)Nc3nc4ccccc4s3)cc2)n1` reads “inactive”; that for `Clc1ccc(-c2nnc(-c3ccccc3)o2)c(Cl)c1`, “inactive”; that for `CCc1ccc(-c2nn[nH]n2)cc1`, “inactive”.
`Cc1nc2sc(C(c3cccs3)N3CCN(c4ccccc4)CC3)c(O)n2n1` (stereo unspecified): the outcome was inactive.
The result for `Cn1c(=O)c2c(nc(SCCCC#N)n2Cc2c(F)cccc2Cl)n(C)c1=O` reads “inactive”.
On to `N#Cc1nc(-c2ccc(OCc3ccc(Cl)cc3)cc2)oc1N1CCC(C(N)=O)CC1`, for which the call was inactive.
Take `CC1=C/C(=N\OS(=O)(=O)c2ccccc2)C=CC1=O`: the molecule was classed as inactive.
For the molecule `O=C(CNC(=O)c1ccco1)NCC(=O)OCc1cccc(Cl)c1`, the call was inactive.
The result for `CCOC(=O)c1nn(-c2cc(C(=O)OC)cc(C(=O)OC)c2)cc1O` reads “inactive”; that for `CCCCCC(=O)N(O)C1CC(=O)N(c2ccccc2)C1=O` (stereo unspecified), “inactive”; that for `COc1cc(C2c3c(oc4cc(C)c(C)cc4c3=O)C(=O)N2c2cc(C)ccn2)ccc1O` (stereo unspecified), “inactive”.
In the case of `Cc1nnc(SCC(=O)c2cc(C)n(C3CC3)c2C)s1` it was “inactive”.
In the case of `Cc1ccnc(SCC(=O)N2CCN(c3ccccc3)CC2)n1` it was “inactive”.
On to `CC(=O)c1c(C(C)=O)c(C)n(-c2nc(-c3ccc(Br)cc3)c(C)s2)c1C`, for which the call was inactive.
`COC(=O)c1ccc(NC(=O)CSc2nncn2C)cc1`: the call was inactive.
In the case of `COc1cccc(-c2nc3ccc(O)cc3c(=O)o2)c1` it was “inactive”.
In the case of `Cc1cc(-c2nn3c(C)nnc3s2)ccc1NC(=O)C(C)(C)C` it was “inactive”.
Turning to `CCCCC(=O)c1ccc(O)cc1O`, the molecule was classed as inactive.
The result for `CN(C)c1ccc(NC(=O)CN2CCC(C(=O)c3ccc(F)cc3)CC2)cc1` reads “inactive”; that for `CN1/C(=C\C(=O)c2ccco2)C(C)(C)c2ccccc21`, “inactive”.
In the case of `O=S(=O)(NCCOCC(F)(F)C(F)F)c1ccc2oc3ccccc3c2c1` it was “inactive”.
Regarding `COc1ccc(NC(=O)c2cccs2)cc1`, the outcome was inactive.
In the case of `O=C(Nc1cccnc1)c1noc2c1CCCCC2` it was “inactive”.
The result for `CC(=O)Nc1c(O)nc(SCC(=O)Nc2sc3c(c2C#N)CCCCCC3)[nH]c1=O` reads “inactive”; that for `Cc1nnc2ccc(N3CCN(C(=O)c4ccccc4)CC3)nn12`, “inactive”; that for `CC(=O)N1c2ccccc2C(=O)OC1c1cccnc1` (stereo unspecified), “inactive”.
